The panel holds about 83,000 compounds, 20% with a hit somewhere; the sample as a whole holds those more often.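 How to read the values: 0–100, growth inhibition (40 = 60% inhibited); 0, no net growth; -100 to 0, cell death (-40 = 40% of starting cells died; -100 = all dead).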 A number with no mark means an inactive call.
Test system: HOP-62 NSCLC
Test: NCI-60 one-dose screen, 48 h (100 = growth as untreated, 0 = no growth, -100 = all killed)
Details: 10 µM unless noted
Experimental: Growth inhibition of the HOP-62 human Non-Small Cell Lung tumor cell line is measured as a screen for anti-cancer activity. Cells are grown in 96 well plates and exposed to the test compound for 48 hours. Compounds are tested at a single concentration, which is 10^-5 M for most compounds. The reported endpoint is percent growth (GI% or GIPRCNT), where numbers from 0 - 100% represent growth inhibition, and numbers from -100% - 0 represent cell death. For example, a value of 40 represents 60% growth inhibition. A value of 0 means no net growth occurred over the course of the experiment. A value of -40 indicates 40% of cells at the beginning of the experiment died by the end of the experiment. A value of -100 means all cells are dead at the end of the experiment.
NCI-60 Human Tumor Cell Lines Screen was performed using the standard one-dose NCI protocol, which is described in more detail at https://dtp.cancer.gov/discovery_development/nci-60/default.htm.
Compounds with GIPRCNT values below 10 were considered active. Activity score was based on GIPRCNT using the following formula: […]
Score is 0 for GIPRCNT values of 100 or above, 50 for GIPRCNT values of 0, and 100 for GIPRCNT values of -100.

Row | Compound | growth
1 | COc1ccc2c(c1)c(-c1nc(-c3ccc4ccccc4c3)cs1)cn2C | 90.4%
2 | Cc1cccc(NC(=O)Cn2cc(CN3CCN(c4ccnc5cc(Cl)ccc45)CC3)nn2)c1 | 80.1%
3 | CCOC(=O)C/C(=N\Nc1cc(=O)[nH]c2ccc(OC)cc12)C(=O)OCC | 105%
4 | COC(=O)/C=C1/SC(=NCc2ccccc2)N(CCc2c[nH]c3ccccc23)C1=O | 102%
5 | CCCCCc1ccc(S(=O)(=O)Nc2ccc3nc(N)oc3c2)cc1 | 78.5%
6 | COc1ccc(-c2cc(-c3cc(OC)ccc3OC)nc(SCC(C)=O)c2C#N)cc1 | 75.5%
7 | Cn1c(C#N)ccc1-c1ccc(F)c(NC(=O)c2ccc(F)cc2)c1 | 75.8%
8 | ClCCn1cnc2c(SCc3ccccc3)ncnc21 | 66.6%
9 | O=c1ccc2ccc(OCCN3CCCCC3)cc2o1 | 84.5%
10 | c1ccc(-c2ccc3c(c2)C2(CCNCC2)CN3)cc1 | 95.2%
11 | CC1=Nc2cnc(Nc3ccc(N4CCCCC4)cc3)nc2Nc2ccccc21 | 94.4%
12 | CCOC(=O)c1[nH]cc2c1CCc1sc(Nc3ccccn3)nc1-2 | 92.3%
13 | CN(C)c1ccc(CNCCO)cc1 | 76.3%
14 | Clc1ccc(-c2cc(-c3ccccc3)nc(N3CCN(CCCNc4ccnc5cc(Cl)ccc45)CC3)n2)cc1 | 82.1%
15 | Cc1ccc(S(=O)(=O)c2nc(-c3ccccc3)oc2SCC(N)=O)cc1 | 98.3%
16 | COC(=O)c1c2c(c(C)[n+]([O-])c1C)C(=O)C(NCc1ccccc1)=CC2=O | 67.1%
17 | O=c1cc(CP(=O)(O)O)c2cc(O)c(-c3ccccc3)cc2o1 | 103%
18 | COc1cc(/C=N/NC(=O)c2ccc(-n3cc(-c4ccccc4)nn3)cc2)cc(OC)c1OC | 71.7%
19 | COc1ccc(/C=N/Nc2c3ccccc3nc3ccccc23)cc1 | 98%
20 | Cc1[nH]c(C(=O)Nc2ccccc2OC2CCN(CCN3CCOCC3)CC2)c(Cl)c1Cl | 89.9%

Row | Compound | growth
21 | C=C1C(=O)O[C@H]2[C@H]1CC/C(COC(=O)NCc1ccc(Cn3c(=O)sn(-c4ccc(I)cc4)c3=O)cc1)=C\CC[C@@]1(C)O[C@@H]21 | 97.8%
22 | O=C(/C=C/c1ccccc1Cl)c1cccc(OCCCCOc2cccc(C(=O)/C=C/c3ccccc3Cl)c2)c1 | 103%
23 | C=CCn1cc(-c2nc3ccccc3s2)c2cc(-c3ccc4c5c(cccc35)C(=O)N(CCO)C4=O)ccc21 | 90.6%
24 | COc1cc(-c2cc(-c3ccc(Nc4nc(Nc5ccc(Cl)cc5)nc(Nc5ccc(Cl)cc5)n4)cc3)no2)cc(OC)c1OC | 70.3%
25 | COc1ccc(/C=C2\c3cc(OC)c(OC)c(OC)c3CC[C@@H]2O)cc1F | 32.6%
26 | COc1ccc2c(c1)oc1c(C)c3c(c(C)c12)C(=O)N(CCOS(C)(=O)=O)C3=O | 103%
27 | COc1cc2c3c(c4c5ccccc5[nH]c4c2c(OC)c1OC)C(=O)N(CCN1CCCCC1)C3=O | 41.7%
28 | c1ccc(Cn2cc3c(c2-c2ccccc2)CCc2cnoc2-3)cc1 | 75.1%
29 | CN1c2ccccc2S(=O)(=O)n2c(SCC(=O)Nc3nc4ccc(F)cc4s3)nnc21 | 103%
30 | Cc1ccc(OCCOCCOCCOc2ccc(C)n(O)c2=S)c(=S)n1O | 30.3%
31 | C=C(C)[C@@H]1CC[C@]2(C(=O)N3CCNCC3)CC[C@]3(C)[C@H](CC[C@@H]4[C@@](C)(CCC(=O)N5CCNCC5)[C@H](C(=C)C)CC[C@]43C)[C@@H]12 | 92.9%
32 | Cc1cc(=O)n(C(=S)Nc2ccc(Cl)cc2)c2cc(O)ccc12 | 84.1%
33 | C=C1CC[C@@H]2C(C)(C)[C@H](O)CC[C@@]2(C)[C@@H]1COc1ccc2ccc(=O)oc2c1 | 45.9%
34 | COc1ccc(/C=C(/C(=O)N2CCNCC2)c2cc(OC)c(OC)c(OC)c2)cc1O | 56.4%
35 | CS(=O)(=O)Nc1cc(-c2ccc3ncnc(Nc4ccc(F)c(Cl)c4)c3c2)ccc1Cl | 64.7%
36 | COc1cc2c(cc1-c1c(C)noc1C)ncc1nc(CN3CCOCC3)n([C@H](C)COC(F)F)c12 | 16.6%
37 | O=C1CCCC1[n+]1ccccc1 (stereo not given) | 80.8%
38 | O=c1oc2c(cc1-c1ccccc1)c(=O)[nH]c1ccccc12 | 106%
39 | O=C(Oc1ccc2c(c1)sc1nc(-c3ccccc3)[nH]c(=O)c12)C(F)(F)F | 39.3%
40 | COc1ccc(/C=C2\CN(C(=O)C(Cl)Cl)C/C(=C\c3ccc(OC)c(OC)c3)C2=O)cc1OC | 34.3%

— PubChem BioAssay (NCI)
